In the supplement of paper PMC9694430:

Tested on: LOC_OS07G07230-cb001
Experiment: thermal shift delta Tm vs DMSO control; higher = stronger stabilization (binding)
Details: 12.5 µM; protein concentration 2 µM
In short: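 Heating from 25°C to 95°C at 0.05°C/s, fluorescence was recorded for 19.5 μl wells of 2 μM E. coli-expressed, purified rice kinase domain in 100 mM potassium phosphate pH 7.5, 150 mM NaCl, 10% glycerol and 5 × SYPRO Orange with compound in DMSO. Boltzmann fits gave melting temperatures for this differential scanning fluorimetry assay. The shift reported is the mean of three replicates against the DMSO-only protein.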
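Also: purified Escherichia coli-expressed rice kinase domain construct.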

Structure (SMILES) | thermal shift delta Tm [°C]
Cc1cc(NC(=O)c2cccc(NC(=O)/C=C/CN(C)C)c2)ccc1Nc1nccc(-c2cccnc2)n1 | -0.14
Nc1nccc(Oc2ccc(NC(=O)c3c[nH]cc(-c4ccc(F)cc4)c3=O)cc2F)c1Cl | 0.36
COc1ccc(/C=C/C(=O)C2(C(=O)/C=C/c3ccc(OC)c(OC)c3)CCCCC2)cc1OC | 0.7
CC(C)CC(=O)Nc1n[nH]c2c1CN(C(=O)C1CCN(C)CC1)C2(C)C | 0.05
